Bioassay records from PubChem BioAssay.
Rab9 prom act: activators of Rab9 promoter. Huh7 Rab9 promoter-luciferase reporter, luminescence, 24 h. Potency, µM (highest dose often 9.22 µM), usual class: activators. actives 2.8% (n = 320,000). AID 485297; also: nearly all actives have a fitted effect of over 60% in size
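Quantitative HTS format; Huh7 Rab9-luciferase reporter cells (1500/well) receive compound 2 h post-plating, incubate 24 h at 37 °C, then get luciferase reagent for 10 min before luminescence reading.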
SMN2 splice enh: increases expression of the SMN2 splice variant. HEK293 SMN2-luciferase splicing reporter, luminescence, 30-36 h. Potency, µM (titrated, usually from 46.1 µM), actives largely listed as activators. actives 2.8% (n = 210,000); also: nearly all actives have a fitted effect of over 55% in size
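HEK293 cells carry an SMN2 minigene-luciferase reporter in which exon 7 inclusion puts luciferase in frame. Cells were seeded at 2000 cells/well, attached for 10-12 hours, then exposed to compounds for 30-36 hours at 37C before ONE-Glo luminescence.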
FLuc counter: inhibits or activates purified firefly luciferase, miR-21 counter-screen | P08659 | purified FLuc, Km substrates, luminescence inhibition | Potency, µM (series often up to 57.5 µM), usual class: inhibitors | actives 6.9% (n = 360,000); also: nearly all actives have a fitted effect of over 55% in size
Target sequence (P08659 whole entry, looked up): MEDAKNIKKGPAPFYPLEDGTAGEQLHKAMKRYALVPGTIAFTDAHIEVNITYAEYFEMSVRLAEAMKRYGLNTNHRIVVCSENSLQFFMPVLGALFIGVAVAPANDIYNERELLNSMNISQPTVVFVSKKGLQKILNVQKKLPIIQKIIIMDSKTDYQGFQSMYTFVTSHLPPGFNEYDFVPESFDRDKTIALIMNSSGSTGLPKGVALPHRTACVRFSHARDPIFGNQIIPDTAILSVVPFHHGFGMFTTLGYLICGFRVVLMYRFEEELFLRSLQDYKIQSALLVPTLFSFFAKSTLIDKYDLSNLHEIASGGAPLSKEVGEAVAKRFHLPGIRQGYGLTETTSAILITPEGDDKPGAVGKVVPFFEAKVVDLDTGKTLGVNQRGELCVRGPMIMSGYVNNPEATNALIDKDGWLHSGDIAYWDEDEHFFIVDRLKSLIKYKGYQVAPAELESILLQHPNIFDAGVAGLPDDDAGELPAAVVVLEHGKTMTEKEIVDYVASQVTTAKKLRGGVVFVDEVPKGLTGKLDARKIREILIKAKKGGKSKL
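Purified P. pyralis luciferase (10nM final) with 10uM D-luciferin and 10uM ATP (Km levels) in 50mM Tris acetate pH 7.5, 10mM Mg acetate, 0.01% Tween-20, 0.05% BSA; qHTS 6-point titration, ~60 µM downward; luminescence read.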
ELG1 genotoxic: induces genotoxicity in HEK293T cells with luciferase-tagged ELG1; actives 1.3% (n = 330,000); Potency, µM (top dose mostly 46 µM), most hits filed as activators; HEK293T ELG1-luciferase reporter, luminescence, 16 h; also: nearly all actives have a fitted effect of over 60% in size
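Reporter readout depends on ELG1 protein level, which increases with genetic stress. After 16 hr compound exposure at 37 °C, luciferase activity was quantified using ONE-Glo.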
NPC1 prom act: activates the NPC1 promoter; Huh7 NPC1 promoter luciferase reporter, 24 h; Potency, µM (top dose mostly 9.22 µM), actives largely listed as activators; actives 2.4% (n = 320,000); AID 485313; also: nearly all actives have a fitted effect of over 60% in size
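Readout is luciferase luminescence, reflecting NPC1 promoter activation in stably transfected Huh7 cells after 24 h compound exposure at 37 °C in reduced-serum medium with 10% FBS.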
Hits are given with their value; – = inactive; ? = inconclusive; · = no result given. An excerpt weighted towards active compounds, which were near 7.5% of everything screened. Calls follow the shape of the dose curve; as a rule, active = well fitted curve in the direction sought with a large enough effect; inconclusive = small, poorly fitted or top-dose-only effect, or another doubt; inactive = no such curve, though single readings can be large; an effect the other way counts as inactive or inconclusive.

SMILES	Rab9 prom act	SMN2 splice enh	FLuc counter	ELG1 genotoxic	NPC1 prom act
COc1ccc(C(=O)Nc2nnc(SCC(=O)Nc3ccc(NC(C)=O)cc3)s2)c(OC)c1	0.631µM	·	0.0849µM	?	0.355µM
COc1ccc(-c2nc3ccccn3c2NCc2ccc3c(c2)OCO3)cc1	?	14.1µM	4.78µM	–	?
CCOc1ccc(N2CC(C(=O)NCCN3C(=O)S/C(=C/c4cccnc4)C3=O)CC2=O)cc1 (centres undefined)	–	·	–	–	–
Cc1cccc(NC(=O)CSc2nnc(C)c(=O)[nH]2)c1	·	–	–	·	·
COc1ccc(C(=O)CCNc2cccc(Cl)c2)cc1	3.55µM	?	?	?	?
CC(=O)Nc1c(C(=O)Nc2ccc3c(c2)OCO3)oc2ccccc12	2.5µM	·	11µM	?	2.8µM
Cc1ccc(NC(=O)c2cc(NC(=O)c3ccco3)ccc2N2CCOCC2)cc1Cl	–	–	–	–	–
O=C(NC(=S)NCc1cccnc1)c1cc2ccccc2o1	–	–	?	–	–
Cc1ccc2c(C)c(C(=O)Nc3nnc(C)s3)oc2c1	–	–	–	–	–
CCOC(=O)CSc1cc(=O)n(CC)c2ccccc12	–	–	–	–	–
Cc1ccc(C)c(NC(=O)c2cnc3n(c2=O)CCS3)c1	4.5µM	?	–	–	?
CCn1cc(C(=O)O)c(=O)c2cc(F)c(N3CCN(C(=S)NC(=O)c4cccc(F)c4)CC3)cc21	–	·	–	–	–
COc1ccc(-c2noc(-c3ccccc3-c3ccccc3)n2)cc1OC	–	–	–	–	–
COC(=O)c1ccc(/C=C2\N=C(SC)SC2=O)cc1	–	·	–	–	–
COC(=O)C1CCN(C(=O)c2ccc(Cl)c(S(=O)(=O)NCc3ccco3)c2)CC1	·	·	·	–	·
Clc1cccc(-n2ncc3c(N4CCCCC4)ncnc32)c1	·	·	0.43µM	·	·
c1ccc(CNc2ncnc3c2cnn3-c2ccccc2)cc1	–	·	?	?	–
Cc1ccc(-c2nc(CCNC(=O)c3ccco3)cs2)cc1	–	·	17µM	–	–
COC(=O)c1ccc(N2C(=O)CC(N3CCOCC3)C2=O)cc1 (centres undefined)	–	–	–	–	–
COc1ccccc1N1CCN(c2ncccc2-c2nc(-c3ccc(Cl)cc3)no2)CC1	·	·	–	·	·
O=C(CSc1ccc(Cl)cc1)Nc1ccc(-c2nc3ccccc3[nH]2)cc1	?	7.9µM	–	–	–
COc1ccc(C2=NOC(CNC(N)=S)C2)cc1 (centres undefined)	0.71µM	13µM	11µM	–	1µM
O=[N+]([O-])c1ccc(N/N=C/c2ccc(OCc3cccc4ccccc34)cc2)nc1	–	–	–	20.6µM	–
CCN1CCCn2c1nc1c2c(=O)n(C)c(=O)n1C	–	–	–	–	–
COc1ccc(-c2nn(C)c3sc(C(=O)Nc4cc(OC)c(OC)c(OC)c4)cc23)cc1OC	·	?	8.5µM	·	·
SMILES	Rab9 prom act	SMN2 splice enh	FLuc counter	ELG1 genotoxic	NPC1 prom act
CCOC(=O)c1sc(Nc2ccccc2Cl)nc1C	?	·	15µM	?	?
CN1CCc2nc(NC(=O)c3cccc(S(=O)(=O)N4CCc5ccccc54)c3)sc2C1	–	–	–	–	–
O=C1CCCC(O)=C1C=Nc1ccc(O)cc1	–	–	–	–	–
Cc1cc(C)c2nc(-c3ccccn3)cc(C(=O)Nn3cnnc3)c2c1	–	–	19µM	–	–
CCOC(=O)Cc1ccc(NC(=O)c2ccccc2Br)cc1	–	–	19µM	–	–
Cn1c(C2CCCCC2)nc2cc(N)ccc21	–	·	–	–	–
Cc1cccc(NC(=O)c2sc3nc(N)c(C#N)cc3c2N)c1	2.5µM	16µM	9.5µM	?	2.8µM
COc1cccc(N2CCN(S(=O)(=O)c3cccc4nsnc34)CC2)c1	–	–	–	–	–
COc1ccccc1/C=C1\N=C(C(C)(C)C)OC1=O	–	·	16.9µM	–	–
c1ccc(Oc2cc(-c3ccccc3)nc(-c3ccccc3)n2)cc1	–	–	–	–	–
O=C(Nc1nc(-c2ccccc2)cs1)c1cccs1	3.55µM	·	8.49µM	–	?
O=C(Nc1ccnn1C1CCN(Cc2ccccc2)CC1)C1CCCC1	–	·	–	–	–
Cc1cccc(-n2ncc3c(NCc4ccccc4)ncnc32)c1	–	10µM	–	18µM	–
CC(=O)N1CCc2cc(S(=O)(=O)CCC(=O)N(C)c3cc(C)ccc3C)ccc21	–	·	–	–	–
COC(=O)C1CC(=O)N(c2ccc(OCc3ccccc3Cl)cc2)C1 (centres undefined)	–	·	?	–	–
COc1ccc(N2CCN(C(=O)CNC(=O)c3cn(-c4ccccc4OC)c(=O)c4ccccc34)CC2)cc1	–	–	?	–	–
O=C(/C=C/c1ccc(-c2ccccc2[N+](=O)[O-])o1)c1ccc(Br)cc1	–	–	?	–	–
CC(=O)NCCOc1ccc(C(=O)O)cc1	–	–	–	–	–
COC(=O)c1ccc(CSCc2ccc(C(=O)OC)o2)o1	–	·	–	–	–
O=c1c(-c2ccccc2)nc2cncnc2n1Cc1ccc(F)cc1	·	–	·	·	·
Cn1c(=N)n(CC(=O)O)c2ccccc21	–	–	–	–	–
O=c1oc(Nc2ccc(F)cc2)nc2ccccc12	2.5µM	–	13µM	?	2.2µM
COc1ccc(C2=NCC(CSc3nccc(=O)[nH]3)S2)cc1 (centres undefined)	–	–	19µM	–	–
Nc1nn2c(-c3ccccc3)cc(=O)[nH]c2c1N=Nc1ccc(Br)cc1	–	–	21.3µM	–	–
COC(=O)c1cc(-c2ccc(C)o2)nc2ccccc12	–	–	10.7µM	–	–
SMILES	Rab9 prom act	SMN2 splice enh	FLuc counter	ELG1 genotoxic	NPC1 prom act
CC(=O)Nc1ccc(N=C(C2=C(O)c3ccccc3C2=O)c2ccccc2)cc1	?	–	?	–	–
O=C(CCc1nnc(CCCCc2ccccc2)o1)NCCN1CCOC1=O	–	·	17µM	–	–
Cc1ccc(-c2ccc(=O)n(Cc3c(F)cccc3Cl)n2)cc1	–	·	–	–	–
CCCC(=O)OCc1cnc(C)c2oc(=O)c(C(=O)Nc3cccc(C(F)(F)F)c3)cc12	·	·	–	·	·
COc1cc(/C=N/NC(=O)CCn2nnc3ccccc32)ccc1O	–	–	15.1µM	–	–
CCS(=O)(=O)NCc1cn2c(C)csc2n1	–	–	–	–	–
CC(NC(=O)c1ccc(C(C)(C)C)cc1)C(c1cccs1)N1CCOCC1 (centres undefined)	–	·	–	–	–
COc1ccc(N2C(=O)[C@@H]3[C@H](C2=O)[C@H](C(=O)c2ccc(OC(C)=O)cc2)N2N=CC=C[C@@H]32)cc1	–	–	–	–	–
CCOC(=O)C1CCCN(C(=O)c2cc(-c3ccc(C)cc3)nc3ccccc23)C1 (centres undefined)	–	–	4.8µM	–	–
COc1ccc(NS(=O)(=O)c2cccc(C(=O)Nc3ccccc3C(=O)O)c2)cc1	–	·	–	–	–
